# Results taken from PubChem BioAssay.
# For part of these data: Entries with a potency or affinity are not part of this list. Active and inactive are the calls of the source.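 Rule for the calls, unless noted: active = fitted half-maximal concentration within the tested range, moderate curve steepness, significant signal drop, and little compound fluorescence or bead-linkage interference; inactive = the rest.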
# Columns and labels:
# [1] = target: Cell division control protein 42 homolog (Homo sapiens) (UniProt P60953); assay: activated mutant Cdc42 GTP-binding inhibitors, dose response, biochemical, multiplex bead flow cytometry, Bodipy-FL-GTP (AID 1333;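 active = fitted half-maximal concentration within the tested dose range, moderate curve steepness, a statistically real signal drop, and little compound fluorescence or tag-binding interference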)
# [2] = target: Cell division control protein 42 homolog (Homo sapiens) (UniProt P60953); assay: wildtype Cdc42 GTP-binding inhibitors, dose response, biochemical, multiplex bead flow cytometry, Bodipy-FL-GTP (AID 1334); conditions: bead-based flow cytometry, Bodipy-FL-GTP binding to GST-Cdc42; at 100 µM (top of the series) unless noted
# [3] = target: GTPase HRas (Homo sapiens) (UniProt P01112); assay: inhibitors of GTP binding to wildtype Ras, dose response, biochemical, multiplex bead flow cytometry (AID 1335;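 active = fitted half-maximal concentration within 10 nM to 100 µM, steepness 0.5 to 2, significant signal drop, low assay interference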); conditions: bead-based flow cytometry, Bodipy-GTP binding to GST-Ras; at 100 µM (top of the series) unless noted
# [4] = test system: Ras-related protein Rab-7a (dog), GTP binding; assay: Rab7 GTP binding inhibitors, potency, dose response, biochemical, wildtype, multiplex bead flow cytometry (AID 1336; call rule not given here)
# [5] = target: Ras-related C3 botulinum toxin substrate 1 (Homo sapiens) (UniProt P63000); assay: wildtype Rac1 GTP binding inhibitors, dose response, biochemical, multiplex bead flow cytometry (AID 1340;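 active = dose curve with midpoint inside tested range, moderate steepness, plateau gap beyond fit error, low compound glow and bead-link interference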); conditions: GST-Rac1 beads, Bodipy-FL-GTP binding; at 100 µM (top of the series) unless noted
# [6] = target: GTPase HRas (Homo sapiens) (UniProt P01112); assay: activated Ras mutant GTP binding inhibitors, dose response, biochemical, multiplex bead flow cytometry (AID 1341;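 active = dose-response curve with midpoint inside the tested range, moderate steepness, significant amplitude and little compound fluorescence or bead-attachment interference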;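 note: GST-tagged constitutively activated Ras mutant immobilized on beads and multiplexed with other GTPases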)
# Chain of GTPase HRas (Homo sapiens) (P01112 whole entry, looked up): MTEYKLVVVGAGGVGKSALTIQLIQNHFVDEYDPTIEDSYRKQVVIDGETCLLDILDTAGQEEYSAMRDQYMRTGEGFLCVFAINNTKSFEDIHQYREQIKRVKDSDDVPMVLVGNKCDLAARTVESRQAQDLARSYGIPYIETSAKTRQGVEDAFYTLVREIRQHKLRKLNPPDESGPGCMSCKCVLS
# Chain of Cell division control protein 42 homolog (Homo sapiens) (P60953 whole entry, looked up): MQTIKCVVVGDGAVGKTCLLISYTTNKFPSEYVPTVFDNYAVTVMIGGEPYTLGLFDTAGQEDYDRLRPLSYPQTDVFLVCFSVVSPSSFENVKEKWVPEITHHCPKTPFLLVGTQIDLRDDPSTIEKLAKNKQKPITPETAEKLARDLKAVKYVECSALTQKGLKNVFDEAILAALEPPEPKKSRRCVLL
Compound,outcome [1],"fluorescence, percent of control (lower = inhibition) [2]","GTP binding, percent of control [3]",outcome [4],"GTP binding signal, raw median fluorescence (lower = inhibition) (MCF (arbitrary fluorescence units)) [5]",outcome [6]
CCc1nnc(NS(=O)(=O)c2ccc(Nc3ccc4nonc4c3[N+](=O)[O-])cc2)s1,inactive,26.3%,65.4%,inactive,147,inactive
COc1ccc(OC)c(Nc2nc(-c3sc(N)nc3C)cs2)c1,inactive,32.7%,72.6%,inactive,179,inactive
O=S(=O)(Cc1ccc(Cl)cc1)c1ccccc1-c1nnc(-c2ccc(Cl)cc2)o1,inactive,84%,160%,inactive,172,inactive
Oc1c(C(c2ccccn2)N2CCOCC2)ccc2cccnc12 (stereo not drawn),inactive,55.1%,70.9%,inactive,0,inactive
Nc1c([N+](=O)[O-])cc(-c2cnc[nH]2)cc1[N+](=O)[O-],inactive,38.5%,81.1%,inactive,190,inactive
O=C(CN1CCN(CCOCCO)CC1)N1c2ccccc2Sc2ccc(Cl)cc21,inactive,37.7%,82.2%,inactive,266,inactive
COc1ccc2nc(C)cc(SCC(=O)N/N=C/c3ccc(O)c(O)c3)c2c1,inactive,35%,75.8%,inactive,164,inactive
COc1ccc(-c2cc(C(F)(F)F)c3c(n2)sc2c(O)cc(=O)[nH]c23)c(OC)c1,inactive,38.1%,76.3%,inactive,162,inactive
COc1ccc(OCCN2C(=O)c3ccccc3C2=O)cc1,inactive,35.6%,81.5%,inactive,240,inactive
O=c1c2ccccc2nc2c3ccccc3c(NCc3ccco3)nn12,inactive,80.4%,122%,inactive,144,inactive
COc1cc2c(cc1OC)-c1cc(NC3CCCCCCC3)nc(=O)n1CC2,inactive,33.3%,68.6%,inactive,142,inactive
Cn1cc(C=C2C(=O)CC(C)(C)CC2=O)c2ccccc21,inactive,49.4%,66.4%,inactive,180,inactive
CCOc1cccc(/C(O)=C2/C(=O)C(=O)N(CCOC)C2c2ccncc2)c1 (stereo not drawn),inactive,46.9%,57.7%,inactive,0,inactive
O=C(NC1CCCCC1)c1noc2c1CCCCC2,inactive,34.3%,80.9%,inactive,252,inactive
CCCCOc1cccc(C#CC(=O)c2ccc([N+](=O)[O-])cc2)c1,inactive,59.2%,182%,inactive,128,inactive
Cc1ccc(-n2nc3c(=S)[nH]nc(C)c3c2C)cc1,inactive,54.7%,66.3%,inactive,201,inactive
COCc1cc(C)nc(N/N=C/c2ccc(-c3ccc(C(=O)O)c(Cl)c3)o2)c1C#N,inactive,30.6%,74.4%,inactive,180,inactive
Cc1ccc(CNCc2c(C)[nH]c(C)c2C(=O)O)cc1,inactive,64.4%,88.9%,inactive,34.6,inactive
O=C(O)CCN1C(=O)/C(=C\c2ccc(-c3nc4ccccc4s3)o2)SC1=S,inactive,54.9%,63.4%,inactive,88.8,inactive
Cc1nn(-c2ccc(F)cc2)c(Cl)c1/C=C(\CC(=O)O)c1nc2ccccc2s1,inactive,77.1%,127%,inactive,160,inactive
Cc1cc2nc3c(=O)n(C4CCCCC4)c(=O)[nH]c3nc2cc1N,inactive,42.7%,53.2%,inactive,146,inactive
CC(=O)Nc1ccc(N=Cc2c(O)c(C(=O)Nc3ccccc3)cc3ccccc23)cc1,inactive,85.4%,123%,inactive,341,inactive
Cc1nonc1OCCNc1ccc([N+](=O)[O-])cc1[N+](=O)[O-],inactive,50.3%,63.5%,inactive,209,inactive
COc1cc(/C=N/NC(=O)C(Cc2c[nH]c3ccccc23)NC(=O)OCc2ccccc2)cc([N+](=O)[O-])c1O (stereo not drawn),inactive,29.6%,74%,inactive,208,inactive
COc1ccc(-c2cc(-c3ccc(O)cc3)nc(N)c2C#N)cc1OC,inactive,32.2%,77.1%,inactive,184,inactive
Cc1cc(C)nc(Nc2nc(=O)c3ccccc3s2)n1,inactive,50.5%,61.9%,inactive,205,inactive
CC(C)c1cc(NCc2ccccn2)n2c(nc3ccccc32)c1C#N,inactive,34.4%,77.4%,inactive,178,inactive
COc1cc(Cl)c(C)cc1NCc1sc(C(=O)O)cc1C,inactive,58.6%,82%,inactive,29.9,inactive
